Source: PubChem BioAssay
DT40 TDP1 CPT: qHTS for Inhibitors of human tyrosyl-DNA phosphodiesterase 1 (TDP1): qHTS in cells in presence of CPT. Potency, µM (top dose mostly 46.2 µM), for the others: top-dose activity change, negative = growth inhibition, usual class: inhibitors. 12% of 420,000 active. chicken DT40 Tdp1-/-;hTDP1 cells + 20 nM CPT, ATP luminescence, 48 h; also: potency is read from the fitted curve at half-maximal effect; % is scaled to controls: 0 for no effect and ±100 for the full control effect; nearly all actives have a fitted effect of over 55% in size
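Cell growth measured by CellTiter-Glo luminescence after a minimum 48 h, 37 C compound exposure with 20 nM CPT in Tdp1-knockout DT40 cells stably expressing hTDP1, seeded 400/well; qHTS titration format.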
TDP1 block: qHTS Assay for Inhibitors of Tyrosyl-DNA Phosphodiesterase (TDP1); Tyrosyl-DNA phosphodiesterase 1 (Homo sapiens), Q9NUW8; recombinant TDP1, AlphaScreen DNA substrate cleavage; Potency, µM (series often up to 130 µM), for inactives: at the top dose activity change, negative = inhibition, most hits filed as inhibitors; 0.28% of 350,000 active; AID 485290, 2010; also: potency is read from the fitted curve at half-maximal effect; % is scaled to controls: 0 for no effect and ±100 for the full control effect; nearly all actives have a fitted effect of over 40% in size
Target sequence (Q9NUW8 whole entry, looked up): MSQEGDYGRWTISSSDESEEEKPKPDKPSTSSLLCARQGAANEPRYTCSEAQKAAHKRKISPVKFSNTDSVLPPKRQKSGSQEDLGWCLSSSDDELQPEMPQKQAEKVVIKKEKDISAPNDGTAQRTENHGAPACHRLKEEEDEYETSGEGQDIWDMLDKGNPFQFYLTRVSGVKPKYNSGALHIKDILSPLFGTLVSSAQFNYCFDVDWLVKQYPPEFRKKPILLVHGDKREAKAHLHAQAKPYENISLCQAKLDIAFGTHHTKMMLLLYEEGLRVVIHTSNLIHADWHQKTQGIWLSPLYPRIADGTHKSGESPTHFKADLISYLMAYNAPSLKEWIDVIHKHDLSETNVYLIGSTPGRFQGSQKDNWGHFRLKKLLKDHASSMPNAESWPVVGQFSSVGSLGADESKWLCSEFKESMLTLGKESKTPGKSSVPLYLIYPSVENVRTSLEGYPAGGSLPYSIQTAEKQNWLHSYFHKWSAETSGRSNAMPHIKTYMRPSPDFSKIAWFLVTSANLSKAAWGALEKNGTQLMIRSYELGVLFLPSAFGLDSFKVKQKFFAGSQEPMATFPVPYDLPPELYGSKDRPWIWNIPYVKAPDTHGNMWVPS
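AlphaScreen read-out: signal falls as enzyme removes the 3' tyrosine-FITC from a 5'-biotinylated DNA oligo (15 nM, 5 min, RT). Enzyme was E. coli-made recombinant Tdp1 at 1 nM, exposed to compound for 15 min beforehand; beads 10 ug/ml, 10 min.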
DT40 TDP1 no CPT: qHTS for Inhibitors of human tyrosyl-DNA phosphodiesterase 1 (TDP1): qHTS in cells in absence of CPT. Potency, µM (doses to about 46.2 µM), for inactives: at the top dose activity change, negative = growth inhibition, most hits filed as inhibitors. 15% of 420,000 active. DT40 Tdp1-/- hTDP1 cells, no CPT, ATP luminescence, 48 h; also: potency is read from the fitted curve at half-maximal effect; % is scaled to controls: 0 for no effect and ±100 for the full control effect; nearly all actives have a fitted effect of over 55% in size
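Chicken DT40 Tdp1-/- cells stably complemented with human TDP1 were seeded at 400 cells/well with DMSO in place of 20 nM camptothecin. After compound pinning, cells grew at least 48 hr at 37 °C; viability read by CellTiter-Glo luminescence.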
miR-21 act: qHTS Assay for Modulators of miRNAs and/orActivators of miR-21; HeLa miR-21 FLuc reporter, luciferase, 48 h; Potency, µM (highest dose often 38.3 µM), for the others: at the top dose activity change, positive = activation, actives largely listed as activators; 340,000 tested, under 10 active; AID 2288, 2010;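 also: % of control where 0% means no effect; miR-21 action dims this reporter so a rising signal means less miR-21 action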
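HeLa miR-21-FLuc reporter line, endogenous miR-21; 2000 cells/well in DMEM/10% FBS; compound titration up to ~40uM final, 48 h, 37 degree Celsius; luciferase detection reagent, 15 min lysis, CCD luminescence.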
uPA surface inh: qHTS for Inhibitors of Cell Surface uPA Generation; cell surface uPA generation assay, qHTS; Potency, µM (series often up to 38.3 µM), for inactives: top-dose activity change, negative = inhibition, hits mostly inhibitors; 0.31% of 330,000 active; AID 540303, 2011; active = well fitted inhibition curve with a large enough effect; inconclusive = small, poorly fitted or top-dose-only effect; inactive = no such curve, though single readings can be large or run the other way; tested in mouse RAW 264.7 cells; also: potency is read from the fitted curve at half-maximal effect; % is scaled to controls: 0 for no effect and ±100 for the full control effect; nearly all actives have a fitted effect of over 55% in size
An asterisk follows results filed as active; ? = inconclusive; . = no result given; [ ] = another dose, or the depositor's remark. This is a sample that favours compounds with a hit; in the whole collection about 16% have one here. Unless noted, calls follow the shape of the dose curve; as a rule, active = well fitted curve in the direction sought with a large enough effect; inconclusive = small, poorly fitted or top-dose-only effect, or another doubt; inactive = no such curve, though single readings can be large; an effect the other way counts as inactive or inconclusive.

SMILES	DT40 TDP1 CPT	TDP1 block	DT40 TDP1 no CPT	miR-21 act	uPA surface inh
CCOC(=O)c1c(NC(=O)Cn2nnc3ccccc32)sc2c1CCC(C)C2 (stereo not drawn)	23.1µM*	1.0%	23.1µM*	9.3%	3.6%
O=C1CCC(C(=O)OCC(=O)c2ccccc2)N1 (stereo not drawn)	?	2.6%	-24.2%	-1.7%	.
Cc1ccc(OCCn2c(COc3ccc(Cl)cc3)nc3ccccc32)cc1	?	2.1%	?	-14.0%	.
CNC(=O)c1ccc(Nc2nnc(-c3ccc(C)c(S(=O)(=O)N(C)C)c3)c3ccccc23)cc1	-15.9%	0.4%[12.3 µM]	?	-10.4%	.
Cc1cccc(N2CN=c3s/c(=C\c4ccccn4)c(=O)n3C2)c1	-13.7%	3.8%	-12.0%	1.9%	6.9%
O=C(NC(=S)NCc1cccnc1)c1ccc([N+](=O)[O-])cc1	-26.3%	0.0%	-10.0%	7.6%	-3.5%
COc1cc(CNc2ncnc3c2ncn3[C@H]2CN(Cc3ccc(C(=O)O)cc3)C[C@@H](CO)O2)cc(OC)c1OC	0.8%	.	9.6%	.	.
N#CCc1ccc(NS(=O)(=O)c2ccc(N3CCCC3=O)cc2)cc1	13µM*	-2.6%	?	-3.0%	2.6%
COc1ccc(CCN2CN(S(=O)(=O)c3ccc(C)cc3)c3nc4ccccc4nc32)cc1OC	23.1µM*	5.5%	?	-4.8%	0.1%
CCC1CCCCN1CCCNC(=O)CCNC(=O)Cn1cnc2ccccc2c1=O (stereo not drawn)	17.8%	2.8%	-19.0%	-3.9%	-1.0%
COc1ccc(/C=C/c2c([N+](=O)[O-])c(=O)n(C)c(=O)n2C)cc1O	-28.7%	1.0%	?	14.7%	-12.7%
CCN(CC)c1cc(C)c2cc(NC(=O)/C=C/c3ccc(C)cc3)ccc2n1	5.8µM*	2.9%	5.17µM*	15.6%	.
CCOc1cc(-c2ccc(OC(=O)c3ccccc3)c(OC)c2)cc(=O)c2c(C)oc(C)c12	6.51µM*	12.0%	5.8µM*	-14.1%	.
Cc1ccc(CNC(=O)CSc2ccsc2[N+](=O)[O-])cc1	?	0.0%	10.3µM*	-45.7%	-2.8%
Cc1ccc2c(C)c(C(=O)NCCc3ccco3)oc2c1C	-20.7%	4.6%	1.3%	-8.7%	0.0%
Cc1c(C(=O)N(Cc2ccco2)Cc2ccccc2Cl)oc2ccc(F)cc12	?	4.9%	14.6µM*	-5.4%	.
CCOC(=O)c1[nH]c2ccc(Br)cc2c1NC(=O)CCN1CCC(C(=O)OCC)CC1	20.6µM*	2.1%	16.4µM*	-6.5%	-5.7%
CNC(=O)c1sccc1SCc1c(Cl)cccc1Cl	?	0.0%	?	1.0%	-2.7%
CC(NC(=O)c1ccccc1)C(=O)NC1=NCCS1 (stereo not drawn)	-1.4%	4.3%	0.1%	-2.0%	3.1%
CC(Sc1nnc2ccccn12)C(=O)Nc1ccc(N2CCOCC2)cc1 (stereo not drawn)	-17.6%	0.1%	-14.5%	.	-2.1%
Cc1c(P(=S)(c2ccccc2)c2ccccc2)[n+]2ccccc2n1C/C=C/c1ccccc1	.	3.8%	.	.	.
O=C(O)CN1C(=O)/C(=C/c2ccc(-c3cccc(Cl)c3)o2)SC1=S	.	4.9%	.	.	.
N=c1ccn(Cc2ccc(F)cc2)cc1	?	5.6%	10.3µM*	3.1%	?
CCC(C)Sc1nc2c(c(=O)[nH]c(=O)n2C)n1Cc1ccc(Cl)cc1 (stereo not drawn)	?	5.0%	?	-32.6%	-9.9%
Clc1ccc(C2CC(c3ccccc3)Nc3ncnn32)cc1 (stereo not drawn)	?	8.7%	-15.8%	0.9%	?
SMILES	DT40 TDP1 CPT	TDP1 block	DT40 TDP1 no CPT	miR-21 act	uPA surface inh
CC(C)(C)C1CCc2nc(NC(=O)COc3ccc(F)cc3)sc2C1 (stereo not drawn)	?	5.7%	20.6µM*	0.6%	.
Cc1cccc(-c2nc(CCNC(=O)Cc3ccc(F)cc3)cs2)c1	?	0.0%	23.1µM*	0.7%	.
CCCCN(C)C(=O)c1ccc2c(c1)N(Cc1cccc(Cl)c1)C(=O)c1ccccc1S2=O (stereo not drawn)	8.2µM*	5.7%	14.6µM*	13.0%	.
COc1cccc(CCNC(=O)Cn2c(-c3cccs3)cc3ccccc32)c1	20.6µM*	1.3%	?	-7.2%	.
Cc1ccc2c(c1)cc(C(=O)Nc1ccc(F)cc1F)n2C	?	3.6%	7.31µM*	-6.6%	.
CCC(=O)OCCNc1cc(Sc2nc3ccccc3s2)c2nonc2c1[N+](=O)[O-]	1.64µM*	9.0%	2.06µM*	?	.
O=C(c1cccc(F)c1)N(Cc1nc2ccccc2c(=O)[nH]1)C1CCCC1	?	0.0%	?	-0.5%	8.8%
COc1cccc(CNc2nc3nc(C)c(Cl)c(C)n3n2)c1	?	4.6%	-23.2%	-68.8%	2.6%
C=C1CC2(OC1=O)c1ccccc1CCc1ccccc12	4.61µM*	.	2.91µM*	.	-10.1%
O=c1c2ccccc2nc(SCc2cccc(F)c2)n1Cc1ccco1	-15.0%	-6.9%	-19.1%	3.2%	.
COc1cc2c(cc1OC)C(COc1ccc(F)cc1)NCC2 (stereo not drawn)	?	1.6%	?	-6.8%	7.1%
CCc1ccccc1NC(=O)CN(Cc1ccccc1)S(=O)(=O)c1ccc2nc(C)sc2c1	?	-0.6%	?	-1.9%	.
O=C(CNc1ccccc1)N/N=C/c1ccc([N+](=O)[O-])cc1	-15.6%	4.6%	-3.8%	-4.3%	-6.5%
COC(=O)c1ccc(CSCC(=O)Nc2cc(OC)cc(OC)c2)o1	-9.1%	0.0%	-27.4%	-8.7%	-3.6%
CCCN(CCC)CCNC(=O)C1CCN(Cc2nc(-c3ccc(Cl)cc3)oc2C)CC1	?	2.0%	23.1µM*	-7.2%	4.7%
Cc1ccc(-c2ccc(/C=N\n3cnnc3)o2)c(Br)c1	29.9%	.	-2.2%	-7.7%	-5.0%
CCCN1CNc2c(c(=O)[nH]c(=S)n2CCc2ccccc2Cl)C1	?	1.5%	11.2µM*	.	.
COc1ccc(OC)c(N(CC(=O)Nc2cccc3ccccc23)S(C)(=O)=O)c1	-1.7%	.	-4.4%	.	5.2%
Cc1ccc(Cn2ccnc2SCC(=O)NCc2ccccc2Cl)cc1	-7.3%	4.4%	-15.3%	2.9%	.
COc1ccc(C(=O)On2c(-c3ccc(Br)cc3)nc3ccccc3c2=O)cc1	?	0.0%	18.4µM*	0.1%	-10.5%
